{"source": "the supplement of paper PMC10933113", "note": "Structures can show the parent of a compound that is named as a salt. ± gives the uncertainty stated by the source.", "data": [{"tested_on": "THP-1", "experiment": "CD86 surface expression induction over DMSO control (% over DMSO); higher = stronger dendritic cell activation", "conditions": "exposure time: 24 h", "experimental": "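hCLAT-like CD54 and CD86 surface expression on THP1 cells after 24 h exposure at a single concentration (highest non-cytotoxic concentration, or 100-200 µM if not cytotoxic). Flow cytometry (iQue) was run on 5,000 live cells.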", "values": [{"smiles": "CCC(C)(CC)c1cc(NC(=O)c2c(OC)cccc2OC)on1", "note": "[Isoxaben] (200 µM)", "CD86 surface expression induction": "0.63 ± 1.4"}, {"smiles": "COP(=O)(OC)OC(Br)C(Cl)(Cl)Br", "note": "(stereo not given) [Naled] (100 µM)", "CD86 surface expression induction": "30.5 ± 5.4"}, {"smiles": "COP(=S)(OC)Oc1nc(Cl)c(Cl)cc1Cl", "note": "[Chlorpyrifos-methyl] (200 µM)", "CD86 surface expression induction": "17.7 ± 42"}, {"smiles": "c1cc(OCC2CO2)ccc1Cc1ccc(OCC2CO2)cc1", "note": "(stereo not given) [Bis[4-(glycidyloxy)phenyl]methane] (100 µM)", "CD86 surface expression induction": "7.56 ± 6.6"}, {"smiles": "CCCCNC(=O)OCC#CI", "note": "[Carbamic acid, butyl-, 3-iodo-2-propynyl ester] (10 µM)", "CD86 surface expression induction": "-9.06 ± 2.4"}, {"smiles": "COc1ccc2[nH]cc(CCN(C(C)C)C(C)C)c2c1", "note": "[5-Methoxy-N,N-diisopropyltryptamine hydrochloride] (224.7 µM)", "CD86 surface expression induction": "-4.94 ± 3.2"}, {"smiles": "Cc1ccc(N=C=O)cc1N=C=O", "note": "[Toluene-2,4-diisocyanate] (100 µM)", "CD86 surface expression induction": "3.76 ± 8.7"}, {"smiles": "Nc1ccc(-c2ccccc2)cc1", "note": "[4-Biphenylamine hydrochloride] (100 µM)", "CD86 surface expression induction": "-3.55 ± 5.8"}, {"smiles": "Nc1ccc([N+](=O)[O-])cc1N", "note": "[4-Nitro-1,2-phenylenediamine] (100 µM)", "CD86 surface expression induction": "-1.29 ± 1.9"}, {"smiles": "O=C1C=CC(=O)c2ccccc21", "note": "(10 µM)", "CD86 surface expression induction": "366 ± 22"}, {"smiles": "O=[N+]([O-])c1cc(C(F)(F)F)c(Cl)c([N+](=O)[O-])c1Cl", "note": "[2,4-Dichloro-1,3-dinitro-5-(trifluoromethyl)benzene] (10 µM)", "CD86 surface expression induction": "34.2 ± 15"}, {"smiles": "O=C(N/N=C/c1ccc([N+](=O)[O-])o1)c1cc([N+](=O)[O-])cc([N+](=O)[O-])c1O", "note": "[Nifursol] (200 µM)", "CD86 surface expression induction": "8.52 ± 13"}, {"smiles": "O=[N+]([O-])c1c(Cl)c(Cl)c(Cl)c(Cl)c1Cl", "note": "[Pentachloronitrobenzene] (100 µM)", "CD86 surface expression induction": "55.3 ± 53"}, {"smiles": "CC(C)=CC1C(C(=O)OCc2coc(Cc3ccccc3)c2)C1(C)C", "note": "(stereo not given) [Resmethrin] (200 µM)", "CD86 surface expression induction": "16.4 ± 4.8"}, {"smiles": "COP(=S)(OC)Oc1ccc(SC)c(C)c1", "note": "[Fenthion] (100 µM)", "CD86 surface expression induction": "-4.96 ± 3.4"}, {"smiles": "CCC(C)(c1ccc(O)cc1)c1ccc(O)cc1", "note": "[Bisphenol B] (200 µM)", "CD86 surface expression induction": "4.76 ± 3"}, {"smiles": "O=[N+]([O-])c1ccc(Oc2ccc(C(F)(F)F)cc2[N+](=O)[O-])cc1", "note": "[Fluorodifen] (10 µM)", "CD86 surface expression induction": "-11.9 ± 9.2"}, {"smiles": "N#C/C=C/C#N", "note": "[Fumaronitrile] (10 µM)", "CD86 surface expression induction": "-2.66 ± 6.7"}, {"smiles": "c1ccc(-c2cccc(-c3ccccc3)c2)cc1", "note": "[1,1':3',1''-Terphenyl] (200 µM)", "CD86 surface expression induction": "17.1 ± 26"}, {"smiles": "ClC1=C(Cl)C(Cl)(Cl)C(Cl)=C1Cl", "note": "[Hexachlorocyclopentadiene] (200 µM)", "CD86 surface expression induction": "99.2 ± 97"}, {"smiles": "COc1ccccc1N", "note": "[2-Methoxyaniline hydrochloride] (100 µM)", "CD86 surface expression induction": "-19.9 ± 30"}, {"smiles": "NNC(N)=S", "note": "[Thiosemicarbazide] (10 µM)", "CD86 surface expression induction": "-15.6 ± 6.4"}, {"smiles": "C=CC(=O)OCC(COC(=O)C=C)(COC(=O)C=C)COC(=O)C=C", "note": "[Pentaerythritol tetraacrylate] (10 µM)", "CD86 surface expression induction": "8.9 ± 7.2"}, {"smiles": "CCc1cccc(CC)c1N(COC)C(=O)CCl", "note": "[Alachlor] (100 µM)", "CD86 surface expression induction": "22.3 ± 7.5"}, {"smiles": "CN(C)c1ccc(N(C)C)cc1", "note": "[*N,N,N',N'-Tetramethyl-p-phenylenediamine] (200 µM)", "CD86 surface expression induction": "52.4 ± 59"}, {"smiles": "CC(C)OC(=S)S", "note": "[Proxan-sodium] (10 µM)", "CD86 surface expression induction": "-16.7 ± 6.5"}, {"smiles": "Cc1cc(C2CC2)nc(Nc2ccccc2)n1", "note": "[Cyprodinil] (200 µM)", "CD86 surface expression induction": "44.9 ± 64"}, {"smiles": "CN(C)S(=O)(=O)N(SC(F)(Cl)Cl)c1ccccc1", "note": "[Dichlofluanid] (10 µM)", "CD86 surface expression induction": "88.09 ± 0.57"}, {"smiles": "C[C@@H]1O[C@@H](O[C@H]2C[C@@H](O)[C@]3(CO)[C@H]4[C@H](O)C[C@]5(C)[C@@H](C6=CC(=O)OC6)CC[C@]5(O)[C@@H]4CC[C@]3(O)C2)[C@H](O)[C@H](O)[C@H]1O", "note": "[Ouabain] (10 µM)", "CD86 surface expression induction": "51.7 ± 16"}, {"smiles": "CN(C)c1ccc(N)cc1", "note": "[N,N-Dimethyl-p-phenylenediamine] (100 µM)", "CD86 surface expression induction": "44.5 ± 46"}, {"smiles": "CCCOC/C(=N\\c1ccc(Cl)cc1C(F)(F)F)n1ccnc1", "note": "[Triflumizole] (10 µM)", "CD86 surface expression induction": "-11.1 ± 7.1"}, {"smiles": "C=C1C[C@@H]2[C@H](CC[C@]3(C)C(=O)CC[C@@H]23)[C@@]2(C)C=CC(=O)C=C12", "note": "[Exemestane] (100 µM)", "CD86 surface expression induction": "12.3 ± 25"}, {"smiles": "O=C(O)c1ccccc1C(=O)Nc1cccc2ccccc12", "note": "[Naptalam*] (200 µM)", "CD86 surface expression induction": "78.5 ± 110"}, {"smiles": "CC(COc1ccc(Oc2ccccc2)cc1)Oc1ccccn1", "note": "(stereo not given) [Pyriproxyfen] (200 µM)", "CD86 surface expression induction": "-0.44 ± 4.1"}, {"smiles": "CCCCOCN(C(=O)CCl)c1c(CC)cccc1CC", "note": "[Butachlor] (10 µM)", "CD86 surface expression induction": "-11.7 ± 10"}, {"smiles": "Nc1ccc(N)cc1", "note": "[1,4-Benzenediamine] (10 µM)", "CD86 surface expression induction": 29}, {"smiles": "c1ccc2c(c1)OCC(C1=NCCN1)O2", "note": "(stereo not given) [Idazoxan] (10 µM)", "CD86 surface expression induction": "-10.6 ± 13"}, {"smiles": "NNCc1ccccc1", "note": "(100 µM)", "CD86 surface expression induction": "2.81 ± 0.59"}, {"smiles": "c1ccc(Nc2ccc(Nc3ccccc3)cc2)cc1", "note": "[N,N'-Diphenyl-p-phenylenediamine] (200 µM)", "CD86 surface expression induction": "-11.2 ± 8.1"}, {"smiles": "Nc1ccc(Cl)cc1Cl", "note": "[2,4-Dichloroaniline] (200 µM)", "CD86 surface expression induction": "-3.25 ± 7.7"}]}]}
